According to PubChem BioAssay:
Results filed as inconclusive are left out. Active and inactive are the calls of the source.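 How the source made its calls, unless noted: active means compound raises insulin release from rat beta cells at 5 mM glucose, no numeric limit stated; inactive means the rest.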 Peptide text beside a SMILES is read from it.

Experiments:
[1] = stimulators of insulin release from INS-1E, primary screen, cell-based, 5 mM glucose, NPC library (AID 1117329); conditions: rat INS-1E insulin secretion, at 10 µM, stronger effect = higher value
[2] = growth inhibition of GSK3B-pretreated HCT116 cells – cell-based, CellTiter-Glo, 0.2 to 20 µM (AID 1117336;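 active means compounds lowering colon cancer cell viability after pretreatment blocking the GSK3B kinase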); conditions: HCT116 viability after GSK3B inhibitor, at 20 µM, stronger effect = higher value
[3] = inhibition of endothelial tube formation, primary screen, imaging, VEGF stimulated, CD31 staining, tube area, NPC library (AID 1117340;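 active means compound that reduces growth-factor-driven endothelial tube area in a mixed cell culture, no cutoff stated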); conditions: VEGF-stimulated ADSC/ECFC co-culture, at 10 µM, stronger effect = higher value
[4] = glucagon-like peptide 1 release enhancers, primary assay, NCI-H716 cell line, NPC library (AID 1117341;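 active means compound raises GLP1 secretion from the human gut endocrine cells, with no numeric limit stated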); conditions: NCI-H716 cells, at 10 µM, stronger effect = higher value
[5] = HCT116 colon cancer cell growth inhibition, primary screen, CellTiter-Glo luminescence, NPC library (AID 1117342;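 active means compounds that lower survival of HCT116 colon cancer cells in the luminescence readout, no numeric limit stated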); conditions: at 20 µM (top of the series)
[6] = CellTiter-Glo luminescent readout of SW480 viability loss, NPC library primary (AID 1117343;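 active means compounds that lower viability of the colon cancer cells in the luminescence readout, with no numeric limit stated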); conditions: CellTiter-Glo luminescence; at 20 µM (top of the series)
[7] = decreased DLD-1 cellular survival, CellTiter-Glo luminescent readout, NPC compound collection, primary HTS (AID 1117346;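 active means compounds that lower survival of DLD-1 colon cancer cells in the luminescence readout, no cutoff given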); conditions: DLD-1 viability, CellTiter-Glo luminescence; at 20 µM (top of the series)
[8] = biological target: 6-phosphogluconate dehydrogenase, decarboxylating (Homo sapiens) (UniProt P52209); assay: 6PGD enzyme inhibitors, primary screen, biochemical, human, recombinant enzyme, NADPH absorbance (AID 1159550;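 active means at least 20% inhibition of 6-phosphogluconate dehydrogenase activity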); conditions: recombinant 6PGD, NADPH absorbance 341 nm; at 10 µM; stronger effect = higher value
[9] = differential killing of epithelial or mesenchymal cells, primary screen, imaging, PC-3E GFP, TEM4-18 mCherry, co-culture (AID 1345086;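 active means compounds killing one labelled cell type while sparing the other, by normalised counts and ratio limits, not self-fluorescent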;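 on all read-outs here: cells exposed to compound for 72 h before imaging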;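 on red/green cell ratio (normalised): normalised mesenchymal count divided by normalised epithelial count so high means epithelial killing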); conditions: imaging cell counts, at 1 µM; for red/green cell ratio (normalised): actives lie on both sides, counts scaled to control wells, 1 = unselective
[10] = growth inhibition of DIPG glioma cells, dose response, cell-based, SU-DIPG-XVII, MIPE5.0, CellTiter-Glo, qHTS (AID 1347060; cut-off not given, nearly all actives have AC50 up to about 26 µM;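 on AC50: cells exposed to compound for 48 hours before viability readout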); conditions: SU-DIPG-XVII viability, CellTiter-Glo ATP luminescence
[11] = growth inhibition of DIPG glioma cells, dose response, cell-based, SU-DIPG-XIII, MIPE4.0, CellTiter-Glo, qHTS (AID 1347061; cut-off not given, nearly all actives have AC50 up to about 37 µM;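 further: cells exposed to compound for 48 hours before readout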); conditions: SU-DIPG-XIII viability, CellTiter-Glo ATP luminescence
[12] = growth inhibition of DIPG glioma cells, dose response, cell-based, JHH-DIPG-1, MIPE4.0, CellTiter-Glo, qHTS (AID 1347062; cut-off not given, nearly all actives have AC50 up to about 27 µM;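 on AC50: cells exposed to compound for two days before readout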); conditions: JHH-DIPG-1 viability, CellTiter-Glo ATP luminescence
[13] = growth inhibition of DIPG glioma cells, dose response, cell-based, SU-DIPG-IV, MIPE4.0, CellTiter-Glo, qHTS (AID 1347063; cut-off not given, nearly all actives have AC50 up to about 30 µM;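 further: compound exposure lasted 48 hours before the viability readout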); conditions: SU-DIPG-IV viability, CellTiter-Glo ATP luminescence
[14] = growth inhibition of DIPG glioma cells, dose response, cell-based, SU-DIPG-XIII, MIPE5.0, CellTiter-Glo, qHTS (AID 1347064; cut-off not given, nearly all actives have AC50 up to about 23 µM); conditions: SU-DIPG-XIII viability, CellTiter-Glo ATP luminescence
[15] = system: Aerobactin synthetase IucA (Klebsiella pneumoniae); assay: IucA aerobactin synthetase inhibitors, biochemical, Tocris library, absorbance (AID 1345561; call rule not given here;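 further: 100% = enzyme without compound and 0% = no enzyme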); conditions: purified IucA enzyme assay, absorbance (OD) read-out; stronger effect = lower value;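 tested at 8 µM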
[16] = measured here: epithelial PC-3E GFP cell survival
[17] = measured here: mesenchymal TEM4-18 mCherry cell survival

6-phosphogluconate dehydrogenase, decarboxylating (Homo sapiens), sequence (P52209 whole entry, looked up): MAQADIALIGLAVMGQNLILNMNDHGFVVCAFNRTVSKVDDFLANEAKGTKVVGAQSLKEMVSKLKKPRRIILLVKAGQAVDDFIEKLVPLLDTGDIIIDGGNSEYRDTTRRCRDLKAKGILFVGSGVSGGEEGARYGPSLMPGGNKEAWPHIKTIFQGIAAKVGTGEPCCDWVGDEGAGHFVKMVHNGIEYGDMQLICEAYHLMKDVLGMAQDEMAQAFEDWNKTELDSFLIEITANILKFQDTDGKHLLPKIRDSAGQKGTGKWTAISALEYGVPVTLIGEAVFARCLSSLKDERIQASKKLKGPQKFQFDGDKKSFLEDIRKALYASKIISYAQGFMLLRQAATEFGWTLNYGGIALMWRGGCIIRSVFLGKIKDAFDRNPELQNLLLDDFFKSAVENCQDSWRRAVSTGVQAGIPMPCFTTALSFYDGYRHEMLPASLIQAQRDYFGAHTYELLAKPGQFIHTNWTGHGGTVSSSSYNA

| SMILES | insulin secretion stimulation [1] | viability decrease [2] | tube area decrease [3] | GLP1 secretion stimulation [4] | inhibition of viability [5] | viability decrease (inhibition) [6] | viability decrease (inhibition) [7] | inhibition [8] | red/green cell ratio (normalised) [9] | normalised cell number [9, 16] | normalised cell number [9, 17] | outcome [10] | outcome [11] | outcome [12] | outcome [13] | AC50 [12] | outcome [14] | AC50 [10] | remaining activity [15] |
| --- | --- | --- | --- | --- | --- | --- | --- | --- | --- | --- | --- | --- | --- | --- | --- | --- | --- | --- | --- |
| COC(=O)[C@H](Cc1ccccc1)NC(=O)[C@@H](N)CC(=O)O (H-Asp-Phe-OMe) | 2.8% (inactive) | -0.5% (inactive) | 6.5% (inactive) | 0.8% (inactive) | 5% (inactive) | -6.8% (inactive) | 9.55% (inactive) | 10.8% (inactive) | 1.23 (inactive) | 1.01 | 1.24 | inactive | inactive | inactive | inactive | – | – | – | – |
| Cc1ccc(S(=O)(=O)NC(=O)NN2CC3CCCC3C2)cc1 (centres undefined) | 42.6% (active) | -5.85% (inactive) | -26.1% (inactive) | 0.8% (inactive) | -22.6% (inactive) | 22.3% (inactive) | -0.5% (inactive) | 2.59% (inactive) | 0.84 (inactive) | 1.15 | 0.96 | inactive | inactive | – | – | 20.9 µM (active) | inactive | – | – |
| C/C=C(/C(=C/C)c1ccc(O)cc1)c1ccc(O)cc1 | -1.9% (inactive) | 101% (active) | 49.5% (active) | 34.7% (active) | 101% (active) | 123% (active) | 102% (active) | 15.9% (inactive) | 1.38 (inactive) | 1.12 | 1.55 | – | inactive | inactive | – | – | – | 23.5 µM (active) | – |
| O=c1c(-c2ccc(O)cc2)coc2cc(O)cc(O)c12 | 0.8% (inactive) | 36.1% (inactive) | 54.6% (active) | 7% (inactive) | -0.9% (inactive) | 94.1% (active) | 8.45% (inactive) | 3.56% (inactive) | 0.95 (inactive) | 0.96 | 0.91 | – | inactive | inactive | inactive | – | inactive | – | 121% (inactive) |
| COc1cc([C@H]2Oc3cc([C@H]4Oc5cc(O)cc(O)c5C(=O)[C@@H]4O)ccc3O[C@@H]2CO)ccc1O | 1.8% (inactive) | -35.4% (inactive) | 4.2% (inactive) | 2.1% (inactive) | 18.7% (inactive) | 16.2% (inactive) | -3.4% (inactive) | 9.07% (inactive) | 0.97 (inactive) | 0.9 | 0.88 | inactive | inactive | inactive | – | – | – | – | – |
